Hit rate of the full screen: of about 71,000 compounds, about 65 (0.09%) were called active. Only a selection was taken, and actives are over-represented in it overall. Values without a mark were called inactive. Calls follow the shape of the dose curve; as a rule, active = well fitted curve in the direction sought with a large enough effect; inconclusive = small, poorly fitted or top-dose-only effect; inactive = flat fitted curve, though single readings scatter.
% is scaled to controls: 0 for no effect and ±100 for the full control effect.

The assay deals with Beta-lactamase (Escherichia coli (strain K12)) (UniProt P00811). The assay is described as follows: Promiscuous and Specific Inhibitors of AmpC Beta-Lactamase (assay with detergent). The following applies: purified AmpC, nitrocefin hydrolysis with detergent; series mostly up to 28.7 µM; activity change, negative = inhibition: at the top concentration. As to the method: NIH Molecular Libraries Screening Centers Network [MLSCN]
Sequence of Beta-lactamase (Escherichia coli (strain K12)) (P00811 whole entry, looked up): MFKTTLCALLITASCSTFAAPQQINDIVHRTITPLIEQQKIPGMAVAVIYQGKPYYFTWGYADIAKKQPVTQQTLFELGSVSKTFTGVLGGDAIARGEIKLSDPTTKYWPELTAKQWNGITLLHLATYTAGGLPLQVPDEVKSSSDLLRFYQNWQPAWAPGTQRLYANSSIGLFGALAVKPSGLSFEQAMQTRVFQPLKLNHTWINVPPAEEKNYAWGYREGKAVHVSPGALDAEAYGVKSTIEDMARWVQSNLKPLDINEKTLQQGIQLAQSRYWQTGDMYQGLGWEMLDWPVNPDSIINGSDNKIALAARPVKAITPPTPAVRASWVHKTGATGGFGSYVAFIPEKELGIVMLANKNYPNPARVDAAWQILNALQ
NIH Chemical Genomics Center [NCGC]
PI Name: Shoichet, Brian K.
This aggregation profiling approach exploits the sensitivity of aggregate formation to detergent. Inhibition of b-lactamase is measured in the presence and absence of 0.01% Triton X-100. This particular assay had the prescence of 0.01% Triton X-100. See Pubchem assay "Promiscuous and Specific Inhibitors of AmpC Beta-Lactamase (assay without detergent)" for related screen. Compounds that inhibit only in the absence of detergent are considered likely promiscuous aggregators.
A screen of 1,030 compounds was performed in Brian Shoichet's lab in 96-well format. AmpC activity was measured by following the absorbance at 480 nm. Nitrocefin is a chromogenic substrate: while nitrocefin is yellow (lmax 390 nm), the product of its hydrolysis is red (lmax 486 nm, 17,000 M-1). AmpC beta lactamase was provided by Brian Shoichet and Brian Feng, UCSF.
NCGC Assay Protocol Summary:
20 mM phosphate buffer, pH 7.0
Triton X-100: No Detergent screen: 0.0001%, Detergent screen: 0.01%.
Buffer in columns 3 and 4 as negative control (no enzyme).
5.3 nM AmpC in columns 1, 2, 5-48. Titration of UCSF compound 9 control (from 10 mM, then 1:2) pin-transferred to column 2. Column 1 is neutral (100% activity).
Six uL of reagents were dispensed to 1536-well Greiner black clear bottom plates. Compounds and controls (23 nL) were transferred via Kalypsys PinTool. The plates were incubated for 15 min at room temperature, and then 2 uL of 800 uM solution of nitrocefin was added to start the reaction. The plates were immediately transferred to and read every 20 seconds for 4 min on ViewLux (Perkin-Elmer) High-throughput CCD imager using 480 nm absorbance protocol. During dispense, reagent bottles were kept submerged into 4 deg C water bath.
Keywords: NIH Roadmap, MLSCN, MLI, MLSMR, qHTS, NCGC, AmpC Beta-Lactamase, Aggregation
As to `COc1ccccc1-c1nnc(SCC(=O)Nc2cc(C)on2)o1`, the “activity change, negative = inhibition” value was -4.26%.

Take `CC(=O)Oc1cccc(N2C(=O)CC(Nc3ccc(N4CCOCC4)cc3)C2=O)c1` (centres undefined): the “activity change, negative = inhibition” value is -7.46%. The value for `O=C(NCc1ccccn1)Nc1ccc(F)cc1` was -0.221%; that for `CCOC(=O)c1cccc(NC(=O)CN(c2ccc(C)cc2)S(=O)(=O)c2c(C)noc2C)c1` was -3.74%.

As for `Cc1ccccc1C(=O)NCCN=C1NS(=O)(=O)c2ccccc21`, the “activity change, negative = inhibition” value was 7.01%. The value for `O=C1c2ccccc2C(Nc2ccc3c(c2)OCCO3)N1Cc1ccco1` (centres undefined) was 5.99%; that for `CCn1c(-c2cc(OC)ccc2OC)csc1=Nc1c(C)n(C)n(-c2ccccc2)c1=O` was -1.83%.

On to `O=S(=O)(Nc1ccc2nc(-c3ccco3)[nH]c2c1)c1ccccc1`, for which the “activity change, negative = inhibition” value was -0.749%. The value for `CC(C)N(C(=O)COC(=O)c1ccccc1C(=O)N1CCN(c2ccc(F)cc2)CC1)C(C)C` was 9.33%. The value for `O=C(Nc1ccccc1F)c1cc(S(=O)(=O)N2CCCCC2)cs1` was -3.84%; that for `COC(=O)CNS(=O)(=O)c1ccc(Cc2ccc(S(=O)(=O)NCC(=O)OC)cc2)cc1` was 11.4%. Under `CC12CN(Cc3ccccc3)CC(C)(CN(Cc3ccccc3)C1)C2=NO` stands 6.05%; under `O=C(CCn1c(=O)oc2ccccc21)Nc1ccon1`, 2.22%; under `CC(C)(C)NC(=O)C(c1ccncc1)N(C(=O)CNC(=O)c1ccco1)c1ccc2c(c1)OCO2` (centres undefined), “inactive”. Take `CCCCCCCCCCCC(=O)O[C@H](CC(=O)O)C[N+](C)(C)C`: the “activity change, negative = inhibition” value is -4.2%. As for `Cc1cn(C2C=CC(CO)O2)c(=O)[nH]c1=O` (centres undefined), the “activity change, negative = inhibition” value was -3.11%. On to `CC(=O)NC(Cc1ccc(F)cc1)C(=O)O` (centres undefined), for which the “activity change, negative = inhibition” value was 1.35%. Under `CCn1c(NCCc2ccc(OC)c(OC)c2)nc2c1c(=O)n(C)c(=O)n2C` stands -1.87%; under `COc1ccc2occ(C(=O)c3ccc(N=C(C)N(C)C)cc3)c2c1`, -1.09%; under `COc1ccc(C)cc1NC(=O)CSc1nc(SC)ns1`, -4.47%. Take `Cc1noc(C)c1-c1nccc(N2CCOCC2)n1`: the “activity change, negative = inhibition” value was 0.7%. For the compound `COc1ccc(CCNC(=O)CSc2nc(C)nc3c2oc2ccccc23)cc1OC`, the “activity change, negative = inhibition” value is -0.64%. For the compound `CSCCC(NC(N)=O)C(=O)N(C)CC(=O)Nc1ccc(C)cc1` (centres undefined), the “activity change, negative = inhibition” value is 0.529%.

In the case of `CC(C)CSC[C@@H]1O[C@H](n2cnc3c(N)nccc32)[C@H](O)[C@@H]1O`, the “activity change, negative = inhibition” value was -4% [at 5.75 µM]. The value for `CC(C)c1cc(CN(C)C)c(O)c(C(C)(C)C)c1` was -4.5% [at 5.75 µM]; that for `O=c1c(-c2ccc(F)cc2)nc2cnc(N3CCOCC3)nc2n1-c1ccccc1` was -2.6%; that for `COC(=O)c1ccccc1NC(=O)CSc1ccccn1` was 0.234%.

Consider `CC(C)c1ccc(NS(=O)(=O)c2cn(C)c(=O)n(C)c2=O)cc1`, for which the “activity change, negative = inhibition” value was 9.52%. Under `Cc1ccsc1-c1nc(CSCC(=O)NCCN2CCCC2)c(C)o1` stands -5.81%; under `COc1ccc(C)c(Cn2c(-c3nonc3N)nc3ccccc32)c1`, -2.41%; under `O=C(c1ccccc1-c1ccccc1)N1CCOCC1`, -4.93%. On to `O=C(NCc1ccco1)c1ccc(CS(=O)(=O)Cc2ccc(F)cc2)o1`, for which the “activity change, negative = inhibition” value was -3.7%. Under `NCCNCC1CCNCC1` stands -0.8% [at 5.75 µM]; under `C=CCNC(=O)c1ccc(C)c(Br)c1`, -2.92%; under `CC1CCN(Cc2nc3c(c(=O)n(C)c(=O)n3C)n2CCc2ccccc2)CC1`, 13.7%. Under `CC[C@@](O)(C(=O)O)c1cc2n(c(=O)c1CO)Cc1cc3ccccc3nc1-2` stands -3.6% [at 5.75 µM]; under `CC/C(=N\O)C(C)(C)/[N+]([O-])=C/c1ccc(Br)cc1`, -3.57%. For `COc1cccc(-n2c(Cc3cc(=O)[nH]c(=O)[nH]3)nnc2SCC(=O)Nc2ccccc2)c1`, the “activity change, negative = inhibition” value was 11.9%. Under `CCOC(=O)N1CCN(C(=O)c2n[nH]c(=O)c3ccccc23)CC1` stands 0.673%.

Regarding `O=C(c1cccc(S(=O)(=O)N2CCOCC2)c1)N1CCOCC1`, the “activity change, negative = inhibition” value was 7.65%. Under `Cc1ccc(-c2ccc(=O)n(CC(=O)NCCCN3CCCCC3)n2)cc1` stands -2.99%. The value for `C[C@@H](C(=O)Nc1ccc2ccccc2c1)[C@@H]1C[C@@]1(C)[C@@H](NC(=O)c1cccnc1)c1ccccc1` was -2.3%; that for `COc1ccc(-c2noc(COc3ccc(Cl)c(C)c3)n2)cc1` was 8.41%; that for `Cc1cc(N2C(=O)c3ccc(C(=O)NCc4ccccc4)cc3C2=O)no1` was -2.37%. Under `COc1ccc2[nH]c(=O)c(CN(Cc3nnnn3CCc3ccccc3)CC3CCCO3)cc2c1` (centres undefined) stands 23.3%. As for `CCCCCCn1c(CN2CCCC(C)C2)nc2c1c(=O)n(C)c(=O)n2C` (centres undefined), the “activity change, negative = inhibition” value was -7.21%. For `O=C(CN1C(=O)CCC1=O)Nc1ccc(S(=O)(=O)N2CCOCC2)cc1`, the “activity change, negative = inhibition” value was -0.675%. Under `CCOC(=O)c1cc(-c2nnc(-c3cc(OC)c(OC)c(OC)c3)o2)c(C)nc1C` stands 3.14%; under `Nc1scc(-c2ccncc2)c1Cl`, -0.348%.

Values taken from PubChem BioAssay AID584 (National Center for Advancing Translational Sciences (NCATS), 2007).
